From the supplement of paper PMC10849652
Of roughly 8,800 targets only a part is listed; those with a hit were picked by preference. About 0.5% of all pairs of compound and target were hits.

The targets below were run with O=C(O)c1ccc2c(c1)nc(Nc1cccc(Cl)c1)c1ccncc12 [silmitasertib] (assay: log2 fold change, soluble protein after heating vs DMSO (PISA); higher = thermal stabilisation; K562 lysate, 10 uM; active = over 0.2 and 3.5 SD of the protein, either way, in both replicates (recomputed)).
Summary of the method: (§1)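 Soluble protein was defined as the supernatant remaining after 21,000xg for 90 min, following pooling of heated aliquots and adjustment to 0.5% NP-40 at 4°C. Before that, crude K562 extract at 1 mg/mL protein in PBS pH 7.4 with 1 mM MgCl2 was treated with 10 μM compound for 30 min and heated for 3 min across 48°C-58°C. Quantification used TMTpro 16plex LC-MS/MS with channel sums equalised, and values are log-two fold changes in thermal stability relative to solvent controls from duplicates.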

UniProt Q9Y5T5, sequence (Q9Y5T5 whole entry, looked up): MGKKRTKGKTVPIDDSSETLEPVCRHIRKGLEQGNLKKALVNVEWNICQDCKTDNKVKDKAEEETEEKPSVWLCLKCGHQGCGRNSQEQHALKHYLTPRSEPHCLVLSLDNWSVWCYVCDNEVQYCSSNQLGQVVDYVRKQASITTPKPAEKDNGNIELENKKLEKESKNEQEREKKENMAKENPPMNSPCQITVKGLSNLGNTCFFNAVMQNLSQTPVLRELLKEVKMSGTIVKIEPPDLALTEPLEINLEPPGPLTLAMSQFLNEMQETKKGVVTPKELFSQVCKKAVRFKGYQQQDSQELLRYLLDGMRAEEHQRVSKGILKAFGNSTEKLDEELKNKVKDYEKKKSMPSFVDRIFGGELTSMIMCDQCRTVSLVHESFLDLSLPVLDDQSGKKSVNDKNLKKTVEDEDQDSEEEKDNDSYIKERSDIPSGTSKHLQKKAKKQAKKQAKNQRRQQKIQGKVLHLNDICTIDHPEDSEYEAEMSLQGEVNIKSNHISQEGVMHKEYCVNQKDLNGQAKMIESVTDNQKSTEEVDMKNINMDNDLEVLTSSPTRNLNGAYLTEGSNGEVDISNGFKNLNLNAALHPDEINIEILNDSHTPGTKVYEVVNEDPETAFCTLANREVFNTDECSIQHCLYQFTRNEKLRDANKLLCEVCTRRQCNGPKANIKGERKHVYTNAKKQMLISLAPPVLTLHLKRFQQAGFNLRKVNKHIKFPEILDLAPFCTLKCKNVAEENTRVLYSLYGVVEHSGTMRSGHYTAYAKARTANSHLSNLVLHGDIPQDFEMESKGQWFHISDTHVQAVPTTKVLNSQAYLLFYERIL
UniProt Q9NNW5, sequence (Q9NNW5 whole entry, looked up): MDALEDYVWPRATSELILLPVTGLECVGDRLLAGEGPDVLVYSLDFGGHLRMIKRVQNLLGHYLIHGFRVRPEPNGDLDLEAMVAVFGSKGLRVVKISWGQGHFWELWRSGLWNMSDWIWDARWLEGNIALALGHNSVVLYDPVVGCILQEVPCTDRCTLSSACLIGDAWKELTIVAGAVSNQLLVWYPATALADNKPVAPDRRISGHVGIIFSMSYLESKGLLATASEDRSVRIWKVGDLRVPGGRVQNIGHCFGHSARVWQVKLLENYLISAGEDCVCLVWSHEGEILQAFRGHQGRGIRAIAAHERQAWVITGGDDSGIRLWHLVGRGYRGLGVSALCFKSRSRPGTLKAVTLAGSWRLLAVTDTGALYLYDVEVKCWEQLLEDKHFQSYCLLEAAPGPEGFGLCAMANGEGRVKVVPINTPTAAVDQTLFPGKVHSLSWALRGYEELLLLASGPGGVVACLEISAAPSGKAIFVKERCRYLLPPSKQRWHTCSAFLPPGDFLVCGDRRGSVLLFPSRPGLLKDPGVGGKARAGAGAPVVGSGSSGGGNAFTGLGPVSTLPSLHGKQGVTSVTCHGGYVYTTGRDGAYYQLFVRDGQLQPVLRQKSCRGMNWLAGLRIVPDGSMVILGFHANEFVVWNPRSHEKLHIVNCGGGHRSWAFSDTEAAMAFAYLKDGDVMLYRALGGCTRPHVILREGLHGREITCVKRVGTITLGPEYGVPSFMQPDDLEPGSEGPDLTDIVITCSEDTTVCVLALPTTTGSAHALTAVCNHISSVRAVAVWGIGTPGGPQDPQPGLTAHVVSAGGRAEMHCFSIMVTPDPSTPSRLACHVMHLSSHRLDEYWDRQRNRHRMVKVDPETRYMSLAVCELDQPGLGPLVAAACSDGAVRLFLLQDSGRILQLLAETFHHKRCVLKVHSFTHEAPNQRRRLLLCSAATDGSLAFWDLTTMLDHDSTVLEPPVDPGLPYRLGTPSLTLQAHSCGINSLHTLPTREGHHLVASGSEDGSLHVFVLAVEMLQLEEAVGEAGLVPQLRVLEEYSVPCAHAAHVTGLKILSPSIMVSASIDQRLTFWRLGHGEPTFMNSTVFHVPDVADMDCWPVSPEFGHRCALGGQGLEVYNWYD
UniProt Q86Y07, sequence (Q86Y07 whole entry, looked up): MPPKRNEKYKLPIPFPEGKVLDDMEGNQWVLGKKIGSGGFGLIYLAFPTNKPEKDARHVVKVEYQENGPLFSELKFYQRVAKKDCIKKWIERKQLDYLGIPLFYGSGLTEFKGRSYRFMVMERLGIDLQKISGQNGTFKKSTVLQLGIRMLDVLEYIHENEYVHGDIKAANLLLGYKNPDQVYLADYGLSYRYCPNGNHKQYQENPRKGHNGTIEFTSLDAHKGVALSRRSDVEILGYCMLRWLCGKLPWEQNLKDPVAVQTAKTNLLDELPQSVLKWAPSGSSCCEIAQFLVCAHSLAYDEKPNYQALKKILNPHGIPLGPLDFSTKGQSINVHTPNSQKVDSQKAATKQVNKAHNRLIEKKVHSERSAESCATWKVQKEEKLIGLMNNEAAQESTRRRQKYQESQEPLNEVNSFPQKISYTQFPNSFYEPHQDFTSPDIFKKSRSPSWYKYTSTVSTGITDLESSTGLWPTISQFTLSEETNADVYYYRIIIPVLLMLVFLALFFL
UniProt Q08AM6, sequence (Q08AM6 whole entry, looked up): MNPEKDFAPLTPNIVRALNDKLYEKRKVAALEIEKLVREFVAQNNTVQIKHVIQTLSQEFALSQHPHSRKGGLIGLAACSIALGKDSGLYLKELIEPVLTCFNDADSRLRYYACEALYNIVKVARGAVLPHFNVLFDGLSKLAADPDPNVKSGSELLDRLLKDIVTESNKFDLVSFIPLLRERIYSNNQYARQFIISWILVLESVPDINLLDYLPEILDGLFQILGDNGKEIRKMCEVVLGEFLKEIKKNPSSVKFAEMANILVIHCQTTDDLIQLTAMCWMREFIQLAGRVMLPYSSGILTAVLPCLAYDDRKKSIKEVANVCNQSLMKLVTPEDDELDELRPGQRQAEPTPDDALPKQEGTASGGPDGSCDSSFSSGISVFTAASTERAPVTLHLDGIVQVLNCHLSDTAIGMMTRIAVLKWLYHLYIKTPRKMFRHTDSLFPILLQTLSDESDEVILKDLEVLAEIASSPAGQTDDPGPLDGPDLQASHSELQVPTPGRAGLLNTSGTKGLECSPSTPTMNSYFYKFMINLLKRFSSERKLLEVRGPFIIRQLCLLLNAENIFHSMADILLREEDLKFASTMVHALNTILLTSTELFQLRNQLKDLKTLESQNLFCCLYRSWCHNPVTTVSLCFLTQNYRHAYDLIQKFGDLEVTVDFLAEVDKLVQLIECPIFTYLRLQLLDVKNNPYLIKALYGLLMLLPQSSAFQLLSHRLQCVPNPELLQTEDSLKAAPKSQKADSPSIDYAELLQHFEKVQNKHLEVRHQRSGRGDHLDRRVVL
UniProt O43592, sequence (O43592 whole entry, looked up): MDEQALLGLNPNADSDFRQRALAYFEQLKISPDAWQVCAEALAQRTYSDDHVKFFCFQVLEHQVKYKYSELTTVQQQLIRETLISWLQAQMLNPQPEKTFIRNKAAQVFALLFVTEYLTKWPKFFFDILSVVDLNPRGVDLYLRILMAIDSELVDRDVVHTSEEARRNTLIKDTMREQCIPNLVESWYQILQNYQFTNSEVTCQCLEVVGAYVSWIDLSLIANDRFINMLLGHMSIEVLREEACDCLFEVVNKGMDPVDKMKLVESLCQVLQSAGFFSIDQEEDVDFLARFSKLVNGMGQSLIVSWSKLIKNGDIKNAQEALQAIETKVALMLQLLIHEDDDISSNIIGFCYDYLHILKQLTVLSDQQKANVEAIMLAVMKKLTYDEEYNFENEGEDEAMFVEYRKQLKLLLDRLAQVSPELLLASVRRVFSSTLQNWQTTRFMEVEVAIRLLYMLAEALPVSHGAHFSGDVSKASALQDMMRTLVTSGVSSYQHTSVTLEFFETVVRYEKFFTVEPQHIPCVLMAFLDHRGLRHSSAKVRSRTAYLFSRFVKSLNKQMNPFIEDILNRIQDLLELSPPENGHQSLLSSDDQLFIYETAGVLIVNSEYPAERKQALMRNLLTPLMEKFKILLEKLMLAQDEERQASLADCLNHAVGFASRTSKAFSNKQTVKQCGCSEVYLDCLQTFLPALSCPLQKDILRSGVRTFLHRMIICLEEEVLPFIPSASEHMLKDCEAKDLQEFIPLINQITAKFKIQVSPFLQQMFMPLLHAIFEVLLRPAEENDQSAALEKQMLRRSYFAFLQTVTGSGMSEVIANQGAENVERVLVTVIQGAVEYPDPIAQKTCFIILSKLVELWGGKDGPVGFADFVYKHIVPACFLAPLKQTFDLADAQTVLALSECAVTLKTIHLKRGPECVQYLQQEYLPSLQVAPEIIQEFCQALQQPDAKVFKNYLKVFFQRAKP
UniProt Q9UN37, sequence (Q9UN37 whole entry, looked up): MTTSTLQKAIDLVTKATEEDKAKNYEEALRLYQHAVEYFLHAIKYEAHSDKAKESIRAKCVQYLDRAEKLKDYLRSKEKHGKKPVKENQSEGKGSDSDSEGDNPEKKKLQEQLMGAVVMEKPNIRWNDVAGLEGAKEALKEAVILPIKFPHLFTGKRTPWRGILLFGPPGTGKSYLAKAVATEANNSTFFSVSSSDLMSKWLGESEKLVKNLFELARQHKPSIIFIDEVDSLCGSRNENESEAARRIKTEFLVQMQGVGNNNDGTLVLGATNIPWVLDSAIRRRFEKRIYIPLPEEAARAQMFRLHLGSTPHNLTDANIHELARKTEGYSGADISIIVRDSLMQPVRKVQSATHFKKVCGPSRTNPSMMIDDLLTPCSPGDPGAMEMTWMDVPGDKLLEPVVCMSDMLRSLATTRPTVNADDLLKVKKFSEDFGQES
UniProt P27348, sequence (P27348 whole entry, looked up): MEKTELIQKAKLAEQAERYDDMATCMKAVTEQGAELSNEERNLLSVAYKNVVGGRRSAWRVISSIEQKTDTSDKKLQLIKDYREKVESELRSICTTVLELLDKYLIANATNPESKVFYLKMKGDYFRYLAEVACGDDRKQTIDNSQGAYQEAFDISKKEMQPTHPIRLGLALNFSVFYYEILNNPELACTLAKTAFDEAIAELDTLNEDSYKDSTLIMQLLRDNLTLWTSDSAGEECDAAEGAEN
UniProt O00258, sequence (O00258 whole entry, looked up): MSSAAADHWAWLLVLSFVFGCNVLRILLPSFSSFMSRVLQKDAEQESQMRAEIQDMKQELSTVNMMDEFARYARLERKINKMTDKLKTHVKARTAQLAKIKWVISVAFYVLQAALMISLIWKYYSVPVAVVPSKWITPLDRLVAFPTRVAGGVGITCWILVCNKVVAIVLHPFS

log2 fold change, inactive:
XPOT (UniProt O43592) 0.035
VRK2 (UniProt Q86Y07) -0.022
VPS4A (UniProt Q9UN37) 0.059
USP16 (UniProt Q9Y5T5) 0.012
WDR6 (UniProt Q9NNW5) 0.01
VAC14 (UniProt Q08AM6) 0.041

The targets below were run with O=C1NC(=O)C(c2cnc3ccccn23)=C1c1cn2c3c(cc(F)cc13)CN(C(=O)N1CCCCC1)CC2 in the same assay as above.
Summary of the method: as §1

log2 fold change, inactive:
ZMYM2 (UniProt Q9UBW7) 0.019
WRB (UniProt O00258) -0.012
ULK3 isoform 4 (UniProt Q6PHR2) 0.046
YES1 (UniProt P07947) -0.054
WDR41 (UniProt Q9HAD4) -0.08
WEE1 (UniProt P30291) -0.03
ZBTB40 (UniProt Q9NUA8) 0.036
ZBTB33 (UniProt Q86T24) 0.009
WDR45 isoform 2 (UniProt Q9Y484) 0
ZFYVE19 (UniProt Q96K21) 0.01
VPS72 (UniProt Q15906) -0.029
VPS39 (UniProt Q96JC1) -0.005
VANGL1 (UniProt Q8TAA9) -0.031
YTHDC2 (UniProt Q9H6S0) 0.018
ZMAT2 (UniProt Q96NC0) -0.024
VPS28 (UniProt Q9UK41) -0.043
WDR20 isoform 7 (UniProt Q8TBZ3) -0.013
WDR62 isoform 4 (UniProt O43379) -0.014
WAC (UniProt Q9BTA9) -0.014
ZNF845 (UniProt Q96IR2) -0.113
USP22 (UniProt Q9UPT9) 0.001
USE1 (UniProt Q9NZ43) 0.053
YWHAQ (UniProt P27348) 0.013
XPOT (UniProt O43592) 0.009
VRK2 (UniProt Q86Y07) 0.039
VPS4A (UniProt Q9UN37) -0.013
USP16 (UniProt Q9Y5T5) -0.019
WDR6 (UniProt Q9NNW5) -0.025
VAC14 (UniProt Q08AM6) 0.005

What follows are targets tested with c1cn2cc(-c3ccc4cn[nH]c4c3)nc(Nc3ccc(N4CCOCC4)cc3)c2n1 [entospletinib] in the same assay as above.
Summary of the method: as §1

log2 fold change, inactive:
ZMYM2 (UniProt Q9UBW7) 0.069
WRB (UniProt O00258) 0.146
ULK3 isoform 4 (UniProt Q6PHR2) 0.273
YES1 (UniProt P07947) 0.038
WDR41 (UniProt Q9HAD4) 0.01
WEE1 (UniProt P30291) -0.007
ZBTB33 (UniProt Q86T24) -0.033
WDR45 isoform 2 (UniProt Q9Y484) 0.009
ZFYVE19 (UniProt Q96K21) -0.012
VPS72 (UniProt Q15906) -0.014
VPS39 (UniProt Q96JC1) 0.013
VANGL1 (UniProt Q8TAA9) -0.009
YTHDC2 (UniProt Q9H6S0) 0.013
ZMAT2 (UniProt Q96NC0) 0.021
VPS28 (UniProt Q9UK41) 0.033
WDR20 isoform 7 (UniProt Q8TBZ3) 0.018
WDR62 isoform 4 (UniProt O43379) -0.016
WAC (UniProt Q9BTA9) -0.046
USP22 (UniProt Q9UPT9) 0.059
USE1 (UniProt Q9NZ43) -0.036
YWHAQ (UniProt P27348) 0.022
XPOT (UniProt O43592) 0.037
VRK2 (UniProt Q86Y07) -0.064
VPS4A (UniProt Q9UN37) 0.038
USP16 (UniProt Q9Y5T5) -0.031
WDR6 (UniProt Q9NNW5) 0
VAC14 (UniProt Q08AM6) -0.008
